One assay has as its target Albumin (Bos taurus) (UniProt P02769). Briefly: bovine serum albumin binders on microarray, profiling panel, artefact control for SMM control protein annotation, biochemical, small-molecule microarray, Alexa647 label, 635/667 nm fluorescence (AID 1118).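 Note: score merges 667 nm emission intensity and signal-to-noise per printed compound spot.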 Conditions: BSA-A647 binding, fluorescence 635 nm, higher = more signal.
Assay [1] in a line: small-molecule microarray binders of probe aXIP, primary screen, biochemical, NeuroSMM set, 635/667 nm fluorescence (AID 1119).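 Note: probe is the protein aXip251-270 applied at 1 µg/mL to compound-printed slides; binding of probe to printed compounds measured as 667 nm fluorescence plus signal to noise.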 Conditions: higher = more signal, called active from +8 up or from −8 down.
The nature of assay [2]: small-molecule binders of probe aNOTCH3, primary screen, biochemical, small-molecule microarray, 635/667 nm fluorescence (AID 1120).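 Note: probe is a biotin-tagged antibody raised against NOTCH3 rather than NOTCH3 protein; score merges spot fluorescence near 667 nm with spot signal to noise.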 Conditions: higher = more signal.
Assay [3] is described as follows: small-molecule binders of probe aNOTCH2, primary screen, biochemical, small-molecule microarray, 635/667 nm fluorescence (AID 1121).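 Note: score merges feature fluorescence read at 667 nm with its signal to noise.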 Particulars: higher = more signal.
Assay [4] concerns the target Carbonic anhydrase 2 (Homo sapiens) (UniProt P00918). Briefly: CAII small-molecule binders, profiling panel, biochemical, small-molecule microarray, Alexa647-labelled CAII (AID 1122). Conditions: CAII-A647 binding fluorescence, higher = more signal.
Assay [5] can be described thus: COS7 lysate on small-molecule microarray, probe aHis, 635 nm (AID 1123).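 Note: z-score combines 667nm fluorescence intensity with signal-to-noise per printed compound spot.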 Conditions: COS7 cell lysate, fluorescence, higher = more signal.
Assay [6] in a line: compound binding in COS7 lysate, probe aLAP1, primary screen, cell lysate, small-molecule microarray (AID 1124).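 Note: lysate comes from COS7 cells expressing LAP1 and is applied at 0.3 µg/mL; score merges spot fluorescence near 667 nm with signal-to-noise over triplicate slides.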 Conditions: probe aLAP1, fluorescence, higher = more signal.
A further assay has as its system Sam68 (KHDRBS1). As to the kind of experiment: Sam68 small-molecule binders, primary screen, biochemical, small-molecule microarray, 635 nm fluorescence (AID 1125).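 Note: score merges 667 nm channel intensity with signal to noise over triplicate slides.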 Conditions: small-molecule microarray binding, higher = more signal.
Assay [7] has as its system Chordin-like protein 2 (CHRDL2). As to the kind of experiment: CHRDL2 small-molecule binders, primary screen, biochemical, small-molecule microarray, 635 nm fluorescence (AID 1126).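 Note: printed compound slides probed with Chrdl2 protein at 4 µg/mL for 1 h at 4 C; score merges 667 nm emission intensity with signal to noise over three replicate slides.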 Particulars: small-molecule microarray binding, fluorescence 635 nm; higher = more signal.
Assay [8] deals with Concanavalin-A (Canavalia ensiformis) (UniProt P02866). As to the kind of experiment: ConA small-molecule binders, primary screen, artefact control for SMM control protein annotation, biochemical, small-molecule microarray, Alexa647 label, 635 nm (AID 1127).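 Note: z combines 667 nm emission intensity with signal-to-noise across three replicate slides.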 Particulars: ConA-A647 binding fluorescence, higher = more signal.
Assay [9] can be described thus: anti-His antibody binders, primary screen, artefact control for SMM control protein annotation, biochemical, small-molecule microarray, 635 nm fluorescence (AID 1128).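 Note: score merges feature fluorescence with signal-to-noise for each printed compound spot.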 Conditions: anti-His Alexa647 antibody binding, higher = more signal.
For assay [10], the system named is Human papillomavirus type 1a E7 protein (residues 1-88). As to the kind of experiment: HPV1a E7 small-molecule binders, primary screen, biochemical, small-molecule microarray, residues 1-88, 635 nm (AID 1129). Particulars: small-molecule microarray binding, fluorescence 635 nm; higher = more signal.
The target of assay [11] is Focal adhesion kinase 1 (Homo sapiens) (UniProt Q05397). As to the kind of experiment: small-molecule microarray binders of FAK, primary screen, biochemical, 635/667 nm fluorescence, BSA, DTT (AID 1130).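 Note: composite of spot emission at 667 nm and signal to noise over triplicate slides.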 Conditions: PTK2 binding, 635 nm fluorescence, higher = more signal.
For assay [12], the system named is Fibrinogen (Alexa647-labelled). Briefly: fibrinogen binders on compound microarrays, profiling panel, artefact control for SMM control-protein annotation, biochemical, small-molecule microarray, 635/667 nm fluorescence (AID 1131).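 Note: z-score merges 667 nm fluorescence with per-spot signal-to-noise over triplicate slides.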 Particulars: fibrinogen-A647 binding fluorescence, higher = more signal.
The target of assay [13] is Follistatin (Homo sapiens) (UniProt P19883). Briefly: follistatin binders on small-molecule microarrays, primary screen, biochemical, small-molecule microarray, 635/667 nm fluorescence (AID 1132). Conditions: FST binding, 635 nm fluorescence, higher = more signal.
Assay [14] deals with Fibroblast growth factor 2 (Homo sapiens) (UniProt P09038). Briefly: FGF2 binders on small-molecule microarrays, primary screen, biochemical, small-molecule microarray, 635/667 nm fluorescence (AID 1133). Conditions: small-molecule microarray binding, FGF2, fluorescence 635/667; higher = more signal.
Assay [15] in a line: mitochondrial membrane potential change in A549 cells, profiling panel, cell-based, JC-1 fluorescence, basal, 24 h, 100 nL (AID 1138).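 Note: A549 lung adenocarcinoma cells under basal conditions with no added stimulus; test concentration not given here.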 Conditions: higher = more signal.
For the next assay, the system named is Lefty1. Briefly: Lefty1 binders on small-molecule microarrays, primary screen, biochemical, small-molecule microarray, 635/667 nm fluorescence (AID 1139). Particulars: small-molecule microarray binding, fluorescence 635/667; higher = more signal.
Assay [16] relates to wheat germ agglutinin (Triticum aestivum), Alexa647-labelled. As to the kind of experiment: wheat germ agglutinin binders on compound microarrays, profiling panel, artefact control for SMM control-protein annotation, biochemical, small-molecule microarray, 635/667 nm fluorescence (AID 1140).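 Note: score merges 667 nm feature emission with signal to noise over triplicate slides.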 Conditions: WGA-A647 binding, 635 nm fluorescence, higher = more signal.
The target in assay [17] is Luciferin 4-monooxygenase (Photinus pyralis) (UniProt P08659). Briefly: firefly luciferase enzyme inhibitors, primary screen, biochemical, luminescence, purified enzyme, 2006 set (AID 1141).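 Note: cell-free assay with purified firefly luciferase at 100 ng per well in PBS; test concentration not given here.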 Conditions: SteadyGlo luminescence, 30 min, higher = more signal, called active from +8 up or from −8 down.

The source made the active and inactive calls.

The values below come from PubChem BioAssay.

Sequence of Luciferin 4-monooxygenase (Photinus pyralis) (P08659 whole entry, looked up): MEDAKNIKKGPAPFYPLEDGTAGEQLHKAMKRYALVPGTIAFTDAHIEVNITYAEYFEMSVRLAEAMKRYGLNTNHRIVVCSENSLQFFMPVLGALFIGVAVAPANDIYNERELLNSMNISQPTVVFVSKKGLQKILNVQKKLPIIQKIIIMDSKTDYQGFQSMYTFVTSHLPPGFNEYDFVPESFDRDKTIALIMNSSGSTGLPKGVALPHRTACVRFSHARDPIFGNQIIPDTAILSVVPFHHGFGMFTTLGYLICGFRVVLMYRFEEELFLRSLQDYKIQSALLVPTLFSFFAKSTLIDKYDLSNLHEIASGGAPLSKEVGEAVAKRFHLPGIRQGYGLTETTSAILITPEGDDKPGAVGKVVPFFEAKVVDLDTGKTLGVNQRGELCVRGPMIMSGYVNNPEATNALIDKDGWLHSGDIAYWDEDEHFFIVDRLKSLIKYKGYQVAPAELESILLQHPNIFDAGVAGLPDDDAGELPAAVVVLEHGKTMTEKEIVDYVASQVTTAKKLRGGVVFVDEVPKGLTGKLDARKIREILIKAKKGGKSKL
Sequence of Follistatin (Homo sapiens) (P19883 whole entry, looked up): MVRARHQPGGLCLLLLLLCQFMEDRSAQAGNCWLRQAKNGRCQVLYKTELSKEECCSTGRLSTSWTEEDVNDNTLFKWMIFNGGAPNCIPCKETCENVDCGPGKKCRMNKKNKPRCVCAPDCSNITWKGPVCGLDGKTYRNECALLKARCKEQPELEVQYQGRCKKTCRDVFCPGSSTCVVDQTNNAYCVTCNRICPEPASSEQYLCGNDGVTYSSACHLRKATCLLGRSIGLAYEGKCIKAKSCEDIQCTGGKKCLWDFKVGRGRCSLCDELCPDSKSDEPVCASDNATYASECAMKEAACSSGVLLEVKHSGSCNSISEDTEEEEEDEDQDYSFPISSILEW
Sequence of Fibroblast growth factor 2 (Homo sapiens) (P09038 whole entry, looked up): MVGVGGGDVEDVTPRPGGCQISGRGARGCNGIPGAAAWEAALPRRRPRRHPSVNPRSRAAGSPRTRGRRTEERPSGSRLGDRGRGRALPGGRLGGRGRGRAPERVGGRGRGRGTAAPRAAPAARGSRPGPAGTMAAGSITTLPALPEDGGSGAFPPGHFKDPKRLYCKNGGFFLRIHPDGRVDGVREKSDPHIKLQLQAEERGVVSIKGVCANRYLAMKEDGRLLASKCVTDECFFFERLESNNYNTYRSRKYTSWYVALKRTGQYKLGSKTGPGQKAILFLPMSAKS
Sequence of Concanavalin-A (Canavalia ensiformis) (P02866 whole entry, looked up): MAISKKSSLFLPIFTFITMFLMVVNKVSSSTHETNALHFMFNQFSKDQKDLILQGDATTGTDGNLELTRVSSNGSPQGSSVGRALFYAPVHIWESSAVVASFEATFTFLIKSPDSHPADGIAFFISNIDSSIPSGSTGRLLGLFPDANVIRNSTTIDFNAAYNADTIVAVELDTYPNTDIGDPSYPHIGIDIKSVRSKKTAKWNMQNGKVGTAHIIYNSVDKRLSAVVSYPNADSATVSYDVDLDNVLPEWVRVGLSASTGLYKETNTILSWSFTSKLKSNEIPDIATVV
Sequence of Focal adhesion kinase 1 (Homo sapiens) (Q05397 whole entry, looked up): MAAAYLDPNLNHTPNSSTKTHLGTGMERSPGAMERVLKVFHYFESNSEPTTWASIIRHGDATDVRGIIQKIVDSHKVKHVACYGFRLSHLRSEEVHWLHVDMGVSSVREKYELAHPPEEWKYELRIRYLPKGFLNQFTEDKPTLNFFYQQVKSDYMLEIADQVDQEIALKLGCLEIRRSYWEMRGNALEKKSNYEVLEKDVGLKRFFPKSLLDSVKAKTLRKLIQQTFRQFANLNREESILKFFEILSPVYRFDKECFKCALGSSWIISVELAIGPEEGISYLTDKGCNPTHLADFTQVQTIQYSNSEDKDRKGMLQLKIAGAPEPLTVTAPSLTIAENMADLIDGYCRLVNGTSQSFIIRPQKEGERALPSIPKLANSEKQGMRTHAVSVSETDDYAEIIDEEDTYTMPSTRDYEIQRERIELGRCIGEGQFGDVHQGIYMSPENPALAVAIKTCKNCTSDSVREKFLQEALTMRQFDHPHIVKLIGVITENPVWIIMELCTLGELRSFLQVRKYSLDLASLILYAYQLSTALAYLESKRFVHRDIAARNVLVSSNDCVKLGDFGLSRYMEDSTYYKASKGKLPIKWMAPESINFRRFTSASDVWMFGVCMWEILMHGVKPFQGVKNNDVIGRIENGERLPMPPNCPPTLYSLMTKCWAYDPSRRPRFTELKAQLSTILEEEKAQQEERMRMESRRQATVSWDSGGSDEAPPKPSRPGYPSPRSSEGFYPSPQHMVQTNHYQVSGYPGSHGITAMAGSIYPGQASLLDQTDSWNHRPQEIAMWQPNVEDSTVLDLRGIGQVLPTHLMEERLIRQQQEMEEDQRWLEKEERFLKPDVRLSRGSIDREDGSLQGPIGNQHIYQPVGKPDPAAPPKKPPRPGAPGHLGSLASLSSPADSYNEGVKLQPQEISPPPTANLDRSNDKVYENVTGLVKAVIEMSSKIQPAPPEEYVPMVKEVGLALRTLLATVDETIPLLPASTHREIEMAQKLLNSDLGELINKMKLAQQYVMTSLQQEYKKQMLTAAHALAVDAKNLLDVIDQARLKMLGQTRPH
Sequence of Albumin (Bos taurus) (P02769 whole entry, looked up): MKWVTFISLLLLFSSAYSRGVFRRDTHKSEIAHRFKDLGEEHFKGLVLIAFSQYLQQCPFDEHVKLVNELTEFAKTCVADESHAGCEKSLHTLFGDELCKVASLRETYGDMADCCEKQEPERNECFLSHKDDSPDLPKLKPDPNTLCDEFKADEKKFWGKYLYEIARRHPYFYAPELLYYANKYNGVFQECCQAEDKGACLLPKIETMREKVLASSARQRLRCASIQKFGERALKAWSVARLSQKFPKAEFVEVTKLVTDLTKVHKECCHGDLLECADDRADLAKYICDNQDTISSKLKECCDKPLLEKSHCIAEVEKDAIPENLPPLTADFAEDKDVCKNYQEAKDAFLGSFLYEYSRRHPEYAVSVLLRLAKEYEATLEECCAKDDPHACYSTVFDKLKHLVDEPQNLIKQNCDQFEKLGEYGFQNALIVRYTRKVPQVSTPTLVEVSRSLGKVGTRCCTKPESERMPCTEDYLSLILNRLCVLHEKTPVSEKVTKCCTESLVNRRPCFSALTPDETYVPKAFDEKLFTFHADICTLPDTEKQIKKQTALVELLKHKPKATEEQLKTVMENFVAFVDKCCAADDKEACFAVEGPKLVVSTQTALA

As for `CCCC=C(CCC)[C@@H](NC(=O)c1ccc(-c2ccccc2)cc1)c1ccc(C(=O)OC)cc1`, the composite z-score with Albumin (Bos taurus) is 0.127; in [2] it was 0.197; in [3] it was 0.0382; in [4] it was 0.185; in [5], 2.41; in assay [6], -0.075. For the same molecule, the composite z-score with Sam68 (KHDRBS1) is 1.26; in assay [7] it was -0.955; in assay [8], 0.724; in assay [9], 0.377; in [10], 1.19; in assay [11], 0.296. Also, the composite z-score in [12] is 0.967; in assay [13], 0.142; in assay [14], -0.558; in the assay on Lefty1, -0.182; in assay [16], 1.2. In assay [1], the composite Z-score is 0.0503 (inactive). Besides, the z-score is -0.457 in assay [15] and 1.93 (inactive) in assay [17].

Consider `CN(C)CCCNC(=O)[C@@H]1c2ccccc2C(=O)N(Cc2ccccc2)[C@H]1c1ccc(CO)cc1`, for which the composite z-score with Albumin (Bos taurus) was -0.688; in assay [2] it was -0.0971; in assay [3] it was -0.205; in assay [4], 0.196; in assay [5], 0.662; in [6], 1.37. Besides, the composite z-score is -0.0257 in the assay with Sam68 (KHDRBS1); -0.623 in [7]; -0.312 in [8]; 0.514 in [9]; -0.958 in assay [10]; -0.193 in assay [11]. The composite z-score in assay [12] is -0.355; in [13] it was -0.242; in assay [14], -0.158; in the assay with Lefty1, -0.201; in [16], -0.0107. Moreover, in assay [1], the composite Z-score is 0.799 (inactive). Besides, the z-score in [15] was 1.85; in [17] it was -0.784 (inactive).

Consider `CCOC(=O)C1=CC[C@H]2C(=O)N(CC)C(=O)[C@@H]12`, for which the composite z-score was 0.343 with Albumin (Bos taurus); 0.0242 in assay [2]; -0.0866 in assay [3]; 0.522 in assay [4]; 1.01 in assay [5]; 0.111 in [6]. Moreover, the composite z-score in the assay on Sam68 (KHDRBS1) was 1.09; in assay [7] it was 0.363; in assay [8], 0.65; in assay [9], 0.299; in assay [10] it was 0.775; in assay [11], -0.0436. The composite z-score was determined as 0.775 in assay [12]; 0.269 in assay [13]; 0.218 in assay [14]; 0.443 in the assay with Lefty1; 0.433 in assay [16]. Further, the composite Z-score in assay [1] was 0.806 (inactive). Moreover, the figures for the z-score in [15] and in assay [17] were -1.1 and 1.69 (inactive), respectively.

On to `CCc1cc2c(nc1CC)CCN(CCC(C)=NO[C@@H](C)c1cc(-c3c(C)cc(C)cc3C)no1)C2`, for which the composite z-score is 0.417 with Albumin (Bos taurus); -0.146 in [2]; -0.0649 in [3]; -0.195 in assay [4]; 0.778 in [5]; -0.126 in [6]. Further, the composite z-score with Sam68 (KHDRBS1) was 0.353; in assay [7], -0.121; in assay [8], 0.765; in assay [9], 0.0635; in assay [10], -0.22; in assay [11] it was -0.0159. In addition, the composite z-score in assay [12] was 0.397; in assay [13] it was -0.265; in assay [14], -0.2; in the assay with Lefty1, 0.388; in [16], 0.0999. For the same molecule, in assay [1], the composite Z-score is -0.128 (inactive). Also, the figures for the z-score in assay [15] and in [17] were 1.69 and -0.887 (inactive), respectively.

Consider `COC(=O)[C@@H]1CC[C@H](C)[C@@H](c2ccc(C)cc2)N1C(=O)c1ccc(C=NOC[C@@H](O)COCc2ccco2)cc1`, for which the composite z-score with Albumin (Bos taurus) is -0.188; in assay [2] it was -0.0077; in assay [3] it was -0.195; in assay [4], -0.746; in [5] it was -1.31; in [6], 0.171. For the same molecule, the composite z-score in the assay with Sam68 (KHDRBS1) was -1.9; in assay [7], -0.177; in assay [8] it was -3.62; in assay [9] it was 0.373; in [10] it was -1.79; in assay [11], -0.574. The composite z-score in assay [12] is -1.68; in assay [13], -0.526; in assay [14] it was -1.18; in the assay on Lefty1, -1.09; in assay [16], -0.893. For the same molecule, in [1], the composite Z-score is -0.93 (inactive). The z-score in assay [15] is -0.245; in [17] it was 0.193 (inactive).
